The list is a sample of the results.
aSyn 5UTR act: Activators working through SNCA 5'UTR binding (MLPCN). alpha-synuclein 5'UTR reporter, activators screen. activity score, % (tested at 7.5 µM), hits read low. 300,000 tested, 7.1% active. AID 1814; in the data active means activity score below about -60%
Active calls of the source: *.

SMILES | aSyn 5UTR act
CCc1ccc(-n2nc3ccc(NC(=O)c4ccc5c(c4)OCO5)cc3n2)cc1 | -66*
CCOc1ccc(N(CC(=O)Nc2ccccc2OC)S(=O)(=O)c2ccccc2)cc1 | 123
Oc1[nH]c2c(Cl)cc(Cl)cc2c1N=NC(=S)NCC1CCCO1 (stereo not drawn) | 79
CCOC(=O)c1sc(=NC(=O)c2cccc(C)c2)n(C)c1C | -151*
COc1cccc(NS(=O)(=O)NC(=O)c2c[nH]c3ccccc23)c1 | -63*
CCOc1ccc(NC(=O)c2ccco2)c([N+](=O)[O-])c1 | -131*
Cc1nn(-c2ccccn2)c2c1-c1nc(N)ncc1CC2 | -101*
NNC(=O)c1[nH]c2ccc(Cl)cc2c1-c1ccccc1 | 77
Cn1nnnc1SCc1ccc(C(=O)Nc2ccc(Br)cc2)cc1 | -186*
COCCn1c(C)cc(C(=O)CSc2nc3ccccc3s2)c1C | 53
O=C(OCn1ncc(Br)c(Br)c1=O)c1ccc(F)cc1 | 64
CC(=O)Nc1ccccc1C(=O)C(=O)Nc1ccc(C)c(C)c1 | -182*
O=Cc1ccc(OCc2ccc3ccccc3c2)cc1 | -132*
Cc1oc(-c2ccc(Cl)cc2)nc1CS(=O)CC(=O)NCCCN1CCCC(C)C1 (stereo not drawn) | -91*
O=C1N=C(N2CCOCC2)SC1=C1CCCCC1 | -85*
CCN(CC)c1ccc2cc(C(N)=O)c(=N)oc2c1 | -67*
Fc1cccc(Cl)c1/C=N/Nc1ccccn1 | -235*
O=C(CSc1nnc2ccccn12)N1CCc2ccccc21 | -98*
O=C(c1cc2cc(Br)ccc2o1)N1CCCC1 | -64*
CC(=O)N(C)C1=C(N2CCOCC2)C(=O)c2ccccc2C1=O | 76
Cc1ccc(OCc2cnc(Cl)s2)c(C)c1 | -134*
O=C(O)c1ccc(N/N=C/c2cccc(C(F)(F)F)c2)cc1 | -99*
CN=Cc1nc(-c2ccccc2)oc1O | -97*
Cc1cc(C)c(O)c(-c2cc(C(=O)Nc3cccnc3)[nH]n2)c1 | -108*
CCOC(=O)c1ccc2[nH]c(C)c(C)c2c1 | -86*
SMILES | aSyn 5UTR act
COc1ccc(-c2cc(C(=O)N3CCCCCC3)no2)cc1 | -85*
CC(=O)Nc1ccc2c(c1)ncn2-c1ccccc1 | -110*
COC(=O)c1ccc(COc2ccc(/C=N/N3CCN(C)CC3)cc2)cc1 | -127*
O=C(/C=C/c1cccs1)Nc1cccc(NC(=O)/C=C/c2cccs2)n1 | -181*
COc1ccc(CNC(=O)CSc2nnc(NC(=O)c3ccccc3F)s2)cc1 | -69*
CC(C)CCNC(=S)Nc1ccc([N+](=O)[O-])cc1 | -63*
COc1ccc(OC)c(-c2cc(C(=O)Nc3cccc(Cl)c3)no2)c1 | -68*
Cn1ncc(Cl)c1C(=O)Nc1nc2ccc(Cl)cc2s1 | -198*
Cc1cc(C(=O)O/N=C(\N)c2ccncc2)ccc1[N+](=O)[O-] | -124*
COc1ccc(OCCCSc2ncccn2)cc1 | -168*
O=C(COc1ccccc1Br)NCc1ccccn1 | -71*
COc1cccc(/C(N)=N/OC(=O)Cc2ccccc2[N+](=O)[O-])c1 | -77*
COc1ccc(Cl)cc1NC(=O)C1Cc2ccccc2CN1S(C)(=O)=O (stereo not drawn) | 54
Cc1ccc(N=C2N=C(N)c3ccccc32)cc1C | -78*
Cc1nc(N)nc(N)c1/C=C/C(C)(C)c1ccc(Cl)cc1 | 125
C/C(=N\Nc1nc2ccccc2c(=O)n1O)c1ccco1 | -119*
COc1ccc(-c2c(-c3cc(OC)c(OC)c(OC)c3)noc2C)cn1 | 76
CCN(CC)C(=O)c1ccc(COc2ccccc2Cl)cc1 | -112*
Cc1cc2nc(-c3ccc(SCc4ccc(C(=O)O)cc4)nc3)[nH]c2cc1C | -160*
Cc1nc2sc(-c3ccccc3)cc2c(=O)n1/N=C/N(C)C | -156*
Clc1ccc(Nc2ncnc3c2cnn3-c2ccccc2)cc1 | -119*
Cc1ccc(C(=O)COc2ncnc3cc(Cl)ccc23)cc1 | -76*
Cc1ccc(-c2cc(C(=O)N/N=C/c3c[nH]c4ccccc34)[nH]n2)cc1 | 78
O=C(NCCC1=CCCCC1)C1CCC(CNc2nc(=S)[nH]c3ccccc23)CC1 (stereo not drawn) | 99
NS(=O)(=O)c1ccc(Sc2nc3ccccc3s2)c([N+](=O)[O-])c1 | 67
SMILES | aSyn 5UTR act
COc1cccc(/C=N/NC(=O)c2cccs2)c1 | -137*
CCOc1cccc(C(=O)NC2=NCCS2)c1 | -104*
Cc1ccc(NC(=O)C2CCCN(c3ncccn3)C2)cc1C (stereo not drawn) | -125*
CSc1ccc(-c2nnn(Cc3ccc(C)cc3)n2)cc1 | -168*
COc1ccc(OC)c(C2CC(=O)N3CN(c4ccc(C)c(Cl)c4)CSC3=C2C#N)c1 (stereo not drawn) | -90*
C/C(=N\Nc1ncc(Cl)cc1Cl)c1ccc(OC(F)F)cc1 | -62*
Cc1ccc(C(=O)Nc2nnc(SCC(=O)N3CCCc4ccccc43)s2)cc1 | 74
CN(C)c1ccc(/C=C/C(=O)c2ccccc2O)cc1 | -197*
COc1cccc(NC(=O)/C=C/c2ccco2)c1 | -158*
Cc1ccc(NC(=O)C(=O)NC(C)C2COc3ccccc3O2)cc1 (stereo not drawn) | -71*
Oc1ccc(/C=N/Nc2ccc(Cl)nn2)cc1O | -134*
CCN(CC)S(=O)(=O)c1cc(NC(=O)Cn2ncc(Cl)c(Cl)c2=O)ccc1C | -99*
COc1ccc(/C=C/C(=O)c2ccccc2O)cc1 | -233*
CCC(C)N1C(=O)S/C(=C/c2ccc3c(c2)n(C)c(=O)n3C)C1=O (stereo not drawn) | -69*
Fc1ccc2c(Cl)c(-c3nnc(-c4cccs4)o3)sc2c1 | -178*
CC(=O)Nc1cccc(C(=O)OCC(=O)N2CCC(c3ccccc3)=N2)c1 | -89*
CC(=O)c1cnc(Nc2cccc(C)c2)s1 | -137*
Cc1ccc(C(=O)Nc2ccc(F)cc2)o1 | -73*
Cc1occc1C(=O)Nc1sc2c(c1C(N)=O)CCCCC2 | -176*
CSc1cccc(NC(=O)/C=C/c2ccco2)c1 | -178*
O=C(Nc1cccnc1)c1cc(-c2cc(Cl)ccc2O)n[nH]1 | -219*
Clc1ccc(OCc2nc(-c3ccncc3)no2)cc1 | -126*
CCOc1ncccc1C(=O)Nc1ccc2nc(C)sc2c1 | -75*
COC(=O)C1CCN(C(=O)/C=C/c2ccc3c(c2)OCO3)CC1 | -66*
Cc1nc2ccc(NC(=O)N(C)c3ccccc3)cc2s1 | -119*
SMILES | aSyn 5UTR act
O=C(c1cc(COc2ccc(F)cc2F)on1)N1CC2C[C@@H]3CC1C[C@H](C2)C3 | -97*
CCOC(=O)N1CCC(NC(=O)c2oc3c(F)cccc3c2C)CC1 | -62*
C/C(CC(=O)NCc1ccccc1Cl)=N/NC(=O)c1ccccn1 | -116*
O=C1c2ccccc2C(=O)C1c1ccccn1 | -105*
C=CCn1cccc(/C=C/C(=O)c2ccc(C(C)(C)C)cc2)c1=S | -74*
Cc1ccc(NC(=O)c2ccccc2NC(=O)c2cccs2)cc1 | -80*
Cn1ccnc1SCc1cn2ccccc2n1 | -105*
CCOC(=O)c1oc2cccc(OC(C)=O)c2c1C | -85*
CCC(=O)NC(/C=C/c1ccccc1)c1cc([N+](=O)[O-])c2cccnc2c1O (stereo not drawn) | -94*
COc1cc2nc(Nc3ccc(C)c(C)c3)nc(N)c2cc1OC | -131*
Cc1ccc(O)c(NC(=O)c2cc(-c3cccs3)on2)c1 | -231*
COc1ccc(-c2nnc(-c3cccs3)o2)cc1OC | -148*
COc1ccc(C#Cc2ccc3c(c2)c(=O)c2ccccc2n3C)cc1 | -125*
COc1ccc(-c2nc3c(n2O)CCc2c-3no[n+]2[O-])cc1 | -131*
CCOC(=O)N/N=C/c1ccc(F)cc1F | -77*
COc1ccc(N(CC(=O)Nc2cc(Cl)ccc2OC)S(=O)(=O)c2c(C)noc2C)cc1 | 71
CCn1cc(Cl)c(C(=O)Nc2ccc(OC)c(OC)c2)n1 | -66*
CCOC(=O)c1nc(NNC(=O)c2ccc([N+](=O)[O-])cc2)sc1C | 62
COC(=O)c1ccc(-c2ccc(Cl)cc2)nc1C | -126*
Oc1c(CN2CCOCC2)cc(COCc2ccccc2)c2cccnc12 | 114

Source: PubChem (Broad Institute)
